Measurements taken from PubChem BioAssay AID1224921 (Broad Institute, 2016).
The whole screen tested about 1,400 compounds, of which about 350 (25%) were called active. About 2% were inconclusive and are not listed. How the calls were made is not given here. A selection follows. Measured potencies and affinities stand elsewhere.

Test: inhibitors of Clostridioides difficile proliferation – 4-point retest, confirmation (AID 1224921);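 further: plate controls were DMSO wells for no effect and levofloxacin 16 µg/mL wells for full effect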
Details: Clostridioides difficile clinical isolate growth, OD600, 24 h, hits give low values; at 30 µM unless noted

Max activity, inactive:
CO[C@@H]1CN(C)C(=O)c2cc(NS(=O)(=O)c3cccc(F)c3)ccc2OC[C@@H](C)N(Cc2cc(F)ccc2F)C[C@@H]1C 14.2%, NC(=O)[C@@H]1[C@H]2C(=O)O[C@H](c3ccccc3)[C@H](c3ccccc3)N2[C@H](c2ccc(O)cc2)[C@@]12C(=O)Nc1ccc(C#CC3=CCCCC3)cc12 21.8%, CCCN1C[C@H](C)[C@@H](OC)CN(C)C(=O)c2ccc(NC(=O)Nc3c(C)noc3C)cc2OC[C@@H]1C 29.7%, C[C@@H]1CN([C@@H](C)CO)C(=O)c2ccccc2-c2ccccc2CO[C@H]1CN(C)C(=O)c1ccc(F)cc1 -6.68% [at 8 µM], C[C@@H]1CN([C@@H](C)CO)C(=O)Cc2cc(NC(=O)c3ccncc3)ccc2O[C@@H]1CN(C)Cc1ccc(-c2ccccc2)cc1 41.4%, N#C[C@H]1[C@@H](c2ccc(C#CC3CCCCC3)cc2)[C@@H](CO)N1C(=O)Cc1ccccn1 24.3% [at 0.5 µM], C[C@H](CO)N1C[C@H](C)[C@@H](CN(C)Cc2ccccc2)Oc2ccc(NS(C)(=O)=O)cc2CC1=O 28% [at 35 µM], CO[C@@H]1CN(C)C(=O)c2ccc(NC(=O)c3ccc(F)cc3)cc2OC[C@@H](C)N(C(=O)c2ccc(F)cc2)C[C@@H]1C -7.95% [at 0.5 µM], C[C@@H](NC(=O)C[C@H]1C=C[C@H](NC(=O)C2CCC2)[C@@H](CO)O1)c1ccccc1 -13.6% [at 0.5 µM], CCC(=O)N1C[C@H](C)[C@H](OC)CN(C)C(=O)c2cc(NS(=O)(=O)CC)ccc2OC[C@H]1C -9.49% [at 1.95 µM], C[C@H]1CN([C@@H](C)CO)S(=O)(=O)c2ccc(C#CC3CC3)cc2O[C@@H]1CN(C)Cc1ccncc1 47%, C[C@@H]1CN([C@@H](C)CO)C(=O)c2c(c3ccccc3n2C)-c2ccccc2CO[C@@H]1CN(C)Cc1cccc(C(=O)O)c1 -12.2% [at 8 µM], Cc1ccc(F)cc1S(=O)(=O)N[C@H]1CCN(Cc2ccc(OC(C)C)cc2)C1 21.6%, COc1ccc(CN(C)C[C@@H]2Oc3c(NC(=O)Nc4ccc(C(F)(F)F)cc4)cccc3C(=O)N([C@@H](C)CO)C[C@H]2C)cc1 38%, COc1ccc(CN(C)C[C@H]2Oc3c(NC(=O)Nc4ccc(C(F)(F)F)cc4)cccc3C(=O)N([C@@H](C)CO)C[C@@H]2C)cc1 32.3% [at 8 µM], COc1cccc(S(=O)(=O)N[C@@H]2CC[C@H](CCN)O[C@@H]2CO)c1 -11.8% [at 1.95 µM], CNC[C@@H]1Oc2cc(C#CCC3CCCC3)ccc2S(=O)(=O)N([C@H](C)CO)C[C@H]1C 18.8% [at 8 µM], CCS(=O)(=O)Nc1ccc2c(c1)C(=O)N(C)C[C@H](OC)[C@H](C)CN(C)[C@H](C)CO2 -7.51% [at 1.95 µM], CCCC#Cc1ccc2c(c1)O[C@H](CN(C)Cc1ccncc1)[C@@H](C)CN([C@@H](C)CO)S2(=O)=O 18.4%, CO[C@@H]1CN(C)C(=O)c2ccc(NC(=O)C3CCC3)cc2OC[C@@H](C)N(S(=O)(=O)c2ccc(Cl)cc2)C[C@H]1C -9.7% [at 2.1 µM], C[C@H](CO)N1C[C@H](C)[C@@H](CN(C)C(=O)Nc2ccc3c(c2)OCO3)Oc2cc(C#Cc3cccnc3)ccc2S1(=O)=O -15.3% [at 8 µM], O=C(N[C@H]1CC[C@@H](CCNS(=O)(=O)Cc2ccccc2)O[C@@H]1CO)c1ccc2c(c1)OCO2 16.7%, CN(C)C(=O)C[C@@H]1CC[C@H](NC(=O)c2ccc(F)cc2)[C@H](CO)O1 -7.24% [at 1.95 µM], C[C@@H](NC(=O)C[C@@H]1C=C[C@@H](NC(=O)C2CCC2)[C@H](CO)O1)c1ccccc1 -14.9%, COc1ccc(C(=O)Nc2ccc3c(c2)OC[C@@H](C)N(C(=O)C2CC2)C[C@@H](C)[C@H](OC)CN(C)C3=O)cc1 3.99% [at 35 µM], CO[C@H]1CN(C)C(=O)c2ccc(NC(=O)c3ccccc3F)cc2OC[C@H](C)N(CC2CC2)C[C@H]1C -14.6% [at 1.95 µM], C[C@@H]1CN([C@@H](C)CO)C(=O)Cc2cc(NS(C)(=O)=O)ccc2O[C@@H]1CN(C)Cc1ccc(-c2ccccc2)cc1 21.7%, CNC[C@@H]1Oc2cc(-c3ccccc3F)ccc2S(=O)(=O)N([C@H](C)CO)C[C@H]1C 24.6%, O=C(Cc1ccncc1)NCC[C@H]1CC[C@H](NC(=O)C2CCC2)[C@H](CO)O1 -8.69% [at 1.95 µM], O=C(Cc1ccncc1)NCC[C@@H]1CC[C@H](NC(=O)C2CCC2)[C@@H](CO)O1 -11.9% [at 0.5 µM], O=C(Cc1ccncc1)NCC[C@H]1CC[C@H](NC(=O)C2CCC2)[C@@H](CO)O1 -8.1% [at 35 µM], CN(C)C(=O)C[C@@H]1CC[C@H](NC(=O)c2ccc(F)cc2)[C@@H](CO)O1 5.78% [at 8 µM], COc1ccc(-c2ccc3c(c2)O[C@H](CN(C)Cc2cccnc2)[C@@H](C)CN([C@H](C)CO)S3(=O)=O)cc1 25.8%, C[C@@H]1CN([C@H](C)CO)C(=O)Cc2cc(NC(=O)c3ccncc3)ccc2O[C@H]1CN(C)Cc1ccc(Cl)c(Cl)c1 5.9% [at 35 µM], O=C(N[C@@H]1C=C[C@H](CC(=O)N2CCOCC2)O[C@@H]1CO)c1cccc(F)c1 9.1% [at 8 µM], CCCC(=O)Nc1ccc2c(c1)C(=O)N(C)C[C@H](OC)[C@@H](C)CN(CC1CCOCC1)[C@H](C)CO2 -10.3%, O=C(C[C@H]1C[C@H]2c3cc(NS(=O)(=O)c4ccc(F)cc4)ccc3O[C@H]2[C@H](CO)O1)NCc1ccc(-c2ccccc2)cc1 -6.35% [at 1.95 µM], COCC(=O)N1[C@@H]2c3ccc(-c4ccncc4)c(=O)n3C[C@@H]2[C@@H](CO)[C@@H]1C(=O)Nc1ccccc1 -4.68% [at 0.5 µM], C[C@H](NC(=O)C[C@@H]1C[C@@H]2c3cc(NC(=O)NC4CCCCC4)ccc3O[C@@H]2[C@H](CO)O1)c1ccccc1 -12.5% [at 1.95 µM], C[C@@H]1CN([C@@H](C)CO)C(=O)Cc2cc(N(C)C)ccc2O[C@@H]1CN(C)Cc1ccc(Oc2ccccc2)cc1 32.7%, C[C@@H]1CN([C@H](C)CO)C(=O)Cc2cc(N(C)C)ccc2O[C@@H]1CN(C)Cc1ccc(Oc2ccccc2)cc1 27.6% [at 35 µM], C[C@H](CO)N1C[C@H](C)[C@@H](CN(C)Cc2ccc(C(F)(F)F)cc2)Oc2ccc(N(C)C)cc2CC1=O 14% [at 8 µM], C[C@H](CO)N1C[C@H](C)[C@@H](CN(C)Cc2ccccc2)Oc2ccc(N(C)C)cc2CC1=O 18.1%, C[C@@H]1CN([C@@H](C)CO)C(=O)Cc2cc(NC(=O)C3CC3)ccc2O[C@@H]1CN(C)Cc1ccc(Oc2ccccc2)cc1 32.9%, C[C@@H]1CN([C@H](C)CO)C(=O)Cc2cc(N(C)C)ccc2O[C@@H]1CN(C)Cc1ccc(-c2ccccc2)cc1 13.4% [at 8 µM], C[C@@H]1CN([C@H](C)CO)S(=O)(=O)c2ccc(C#Cc3ccccc3)cc2O[C@H]1CN(C)C(=O)Nc1ccccc1 8.1% [at 8 µM], C[C@H](CO)N1C[C@H](C)[C@@H](CN(C)CC2CC2)Oc2cc(-c3ccc(F)cc3)ccc2S1(=O)=O 38%, CN(C)CC(=O)N1[C@H](C#N)[C@H](c2ccc(C#CC3CCCCC3)cc2)[C@@H]1CO 14.2% [at 8 µM], CN(C)CC(=O)N1[C@@H](C#N)[C@H](c2ccc(C#CC3CCCCC3)cc2)[C@@H]1CO 22.7% [at 8 µM], N#C[C@H]1[C@@H](c2ccc(C#CC3CCCCC3)cc2)[C@@H](CO)N1S(=O)(=O)c1ccccc1 31.9% [at 8 µM], CCCC#Cc1ccc([C@H]2[C@@H](CO)N(C(=O)C3CCCCC3)[C@H]2C#N)cc1 25.3% [at 8 µM], Cc1ccccc1S(=O)(=O)N1[C@H](C#N)[C@@H](c2ccc(C#CC3CC3)cc2)[C@@H]1CO 26.6% [at 7.5 µM], N#C[C@H]1[C@@H](c2ccc(C#CC3CCCC3)cc2)[C@@H](CO)N1S(=O)(=O)Cc1ccccc1 29.9% [at 8 µM], CCCC(=O)Nc1ccc2c(c1)C(=O)N(C)C[C@@H](OC)[C@H](C)CN(CC1CCOCC1)[C@H](C)CO2 -10.1%, CCC(=O)N[C@@H]1C=C[C@H](CC(=O)OC)O[C@H]1CO -12.4%, CN1CCN(C(=O)C[C@H]2C[C@H]3c4cc(NC(=O)Cc5ccncc5)ccc4O[C@H]3[C@H](CO)O2)CC1 13.8%, C[C@H](CO)N1C[C@H](C)[C@H](CN(C)Cc2ccc(C(F)(F)F)cc2)OCCCC[C@H](C)Oc2ccc(NC(=O)CCCN(C)C)cc2C1=O 31.1%, C[C@@H]1CN([C@@H](C)CO)C(=O)c2cc(/C=C/c3ccccc3)cnc2O[C@H]1CN(C)C(=O)NC1CCCCC1 -30.5% [at 8 µM], CCCN1C[C@@H](C)[C@H](OC)CN(C)C(=O)c2cc(NC(=O)COC)ccc2OC[C@@H]1C 15%
